# Source: PubChem BioAssay
# Hits are enriched below; roughly 8% of the tested compounds scored in any of these assays.
# HT1080 IDH1KD tx = HT-1080 IDH1 knockdown cell toxicity (counter line); AID 686971; HT-1080 IDH1 knockdown viability, ATP luminescence, 48 h; 360,000 tested, 2% active; Potency, µM (titrated, usually from 46.1 µM), without a hit: at the highest dose activity, negative = toxicity, most hits filed as cytotoxic;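 note: 0% = DMSO wells and -100% = cell-free medium wells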
#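 After a 2 h attachment period, IDH1KD HT-1080 cells took pin-transferred compound for 48 h at 37 °C; ATP-based luminescence after 10 min room-temperature reagent incubation reported viability.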
# KB-V1 cytotox = KB-V1 MDR subline cytotoxicity; KB-V1 MDR cells viability, CellTiter-Glo, 72 h; Potency, µM (doses to about 46.1 µM), most hits filed as cytotoxic; 400,000 tested, 3.4% active; AID 1347076; note: % is set by controls: 0 for no effect and ±100 for the full control effect; nearly all actives have a fitted effect of over 60% in size
#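 Following 72 h at 37 degrees C with compound, KB-V1 cell viability was read by CellTiter-Glo luminescence, medium being phenol-red-free DMEM plus 10% FBS; concentration-response parameters came from normalized, curve-fitted qHTS data.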
# SW480 rereplic = induces DNA re-replication in SW480 colon adenocarcinoma cells; SW480 DNA re-replication, Hoechst DNA content imaging, 48 h; Potency, µM (series often up to 46.1 µM), for the others: at the top dose re-replication activation, hits mostly activators; 340,000 tested, 1.8% active; note: % of control where 0% means no effect; nearly all actives have a fitted effect of over 55% in size
#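 First, 250 cells per well were seeded. Next, compound or vehicle (23 nL) was pinned in, plates sat 48 hr at 37 C. Finally Hoechst was added for 40 min before fluorescence scanning.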
# HT1080-NT tox = kills 2HG-producing HT-1080-NT fibrosarcoma cells | HT-1080-NT fibrosarcoma viability, CellTiter-Glo ATP luminescence, 48 h | Potency, µM (highest dose often 46.1 µM), without a hit: at the highest dose activity, negative = less viability, most hits filed as cytotoxic | 360,000 tested, 1.6% active;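 note: NT is the 2HG producing partner of a matched IDH1 knockdown line; 0% = DMSO-treated cells and -100% = media-only wells without cells; nearly all actives have a fitted effect of over 55% in size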
#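 Fibrosarcoma NT cells, 750 per well in 5% FBS RPMI, were exposed to compound for 48 hours. Viability: CellTiter-Glo luminescence.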
# KB-3-1 tox = KB-3-1 parental cell cytotoxicity | KB-3-1 viability, CellTiter-Glo ATP luminescence, 72 h | Potency, µM (series often up to 46.1 µM), most hits filed as cytotoxic | 400,000 tested, 1.4% active | AID 1347075; note: % is set by controls: 0 for no effect and ±100 for the full control effect; nearly all actives have a fitted effect of over 60% in size
#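 Luminescent ATP read-out (CellTiter-Glo) measures survival of drug-naive KB-3-1 cells after 72 h compound exposure at 37 °C. Titration series was screened from lowest to highest concentration, with DMSO vehicle plates as background controls.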
# MCF10A rerep = induces DNA re-replication in MCF 10a normal breast cells; MCF 10A DNA re-replication, Hoechst nuclear intensity, 48 h; Potency, µM (top dose mostly 46.1 µM), without a hit: at the highest dose activity, positive = re-replication, usual class: activators; 350,000 tested, 2.9% active; AID 624296; note: % of control where 0% means no effect; nearly all actives have a fitted effect of over 50% in size
# * hit, by the source's call; i = inactive; ? = inconclusive; . = no result shown; ! = not confirmed by another sample; [ ] = remark or other dose. Calls come from the whole dose curve; as a rule, active = well fitted curve in the direction sought with a large enough effect; inconclusive = small, poorly fitted or top-dose-only effect, or another doubt; inactive = no such curve, though single readings can be large; an effect the other way counts as inactive or inconclusive. Potency is the fitted concentration of half-maximal effect.
SMILES,HT1080 IDH1KD tx,KB-V1 cytotox,SW480 rereplic,HT1080-NT tox,KB-3-1 tox,MCF10A rerep
COc1cc(/C=N/Nc2ccc(S(N)(=O)=O)cc2)cc(OC)c1OC,-6.1%,i,-2.0%,-10.6%,i,?
COc1ccc(S(=O)(=O)NC(CC(=O)N2CCc3ccccc32)c2ccco2)cc1 (configuration not stated),-7.9%,?,?,-4.5%,i,9.3%
CCOCCC(=O)Nc1ccc2c(c1)c(=O)n(C)n2Cc1cccc(C(F)(F)F)c1,13.7%,i,.,?,i,.
CCOC(=O)c1c(/N=C/c2c(O)n(-c3cccc(C)c3)c(=O)[nH]c2=O)sc2c1CCCC2,6.8%,i,?,9.9%,i,?
C[C@H]1CCC/C=C/[C@@H]2C[C@H](O)C[C@H]2[C@H](O)/C=C/C(=O)O1,0.0065µM*,0.581µM*,?,0.411µM*,0.0651µM*,0.651µM*!
COc1cccc(OC)c1C1=NCC(=O)Nc2c1oc1ccc(Br)cc21,2.91µM*,?,0.651µM*,?,i,?
COc1cc2c(c(OC)c1O)-c1ccc(OC)c(=O)cc1C(NC(=O)C(F)(F)F)CC2 (configuration not stated),?,?,0.116µM*,0.013µM*,?,?
Cc1nn(Cc2ccc(Cl)cc2Cl)c(Cl)c1C(=O)O,-6.4%,i,?,-0.8%,i,14.5%
CCOc1ccc2nc(NC(=O)c3cccn(Cc4ccccc4Cl)c3=O)sc2c1,.,?,.,.,i,.
CCOC(=O)c1sc(/N=C/c2c(O)n(-c3ccccc3)c(=O)[nH]c2=O)c(C#N)c1C,8.9%,11.6µM*,-6.6%,19.1%,?,7.2%
CN(C)C(=O)Oc1ccc(OCc2n(C)c3ccccc3[n+]2C)cc1,-6.5%,i,16.4µM*,0.8%,?,4.5%
CCN(CC)c1ccc2c(cc1=O)[C@@H](NC)CCc1cc(OC)c(OC)c(OC)c1-2,?,6.51µM*,1.03µM*,1.3µM*,0.92µM*,1.3µM*
CCOc1cc2c(cc1OCC)-n1cccc1C(c1ccc(C)cc1C)NC2 (configuration not stated),20.6µM*,?,?,?,?,?
CC(C)c1c(CN(C)[C@@H](C)Cc2ccccc2)n(C)n(-c2ccccc2)c1=O,.,.,13.4%[20.6 µM],.,.,6.9%[20.6 µM]
CCC(c1nnnn1-c1ccc(OC)cc1)N1CCC(n2c(=O)[nH]c3ccccc32)CC1 (configuration not stated),2.5%,i,.,1.4%,i,.
COc1ccc(C(c2nnnn2-c2ccc3c(c2)OCCO3)N2CCC(n3c(=O)[nH]c4ccccc43)CC2)cc1 (configuration not stated),14.6µM*,?,.,18.4µM*,?,.
O=c1[nH]c2ccccc2n1C1CCN(C(c2ccnc3ccccc23)c2nnnn2-c2ccc3c(c2)OCCO3)CC1 (configuration not stated),16.4µM*,?,.,?,?,.
CC1=CC2/C=C(\C)CCC(O)C(O)/C=C/C(=O)C23C(=O)NC(CC(C)C)C3C1C (configuration not stated),7.31µM*,?,18.4µM*,11.6µM*,4.61µM*,?
N=c1c2c(n(Cc3ccc(Cl)cc3Cl)c3c1CCC3)CCCC2,14.6µM*,i,?,20.6µM*,?,18.3%
COc1cc2c(c(OC)c1OC)-c1ccc(C(=O)O)cc1[C@@H](NC(C)=O)CC2,.,i,-0.9%,.,i,-0.6%
COc1ccc([C@@H]2COc3c(ccc4c3C=CC(C)(C)O4)C2)c(OC)c1,21.9%,i,3.9%,23.5%,i,-4.4%
COc1cc2c(c(OC)c1OC)-c1ccc(O)c(=O)cc1[C@@H](N)CC2,?,i,5.6%,?,i,-1.5%
CCCC(CCC)C(=O)OC1C[C@H]2CC[C@@H](C1)[N+]2(C)C (some centres not stated),3.4%,i,-0.7%,39.3%,i,?
CCCCc1nc2ccccc2c(=O)n1-c1cccc(OC)c1,.,i,.,.,i,.
O=C1CN=C(c2ccc(Br)cc2)c2oc3ccccc3c2N1,11.6µM*,i,-1.1%,14.6µM*,i,?
SMILES,HT1080 IDH1KD tx,KB-V1 cytotox,SW480 rereplic,HT1080-NT tox,KB-3-1 tox,MCF10A rerep
CCOc1cc2c(cc1OCC)-n1cccc1C(c1cccc(OCC)c1O)NC2 (configuration not stated),?,i,0.8%,-25.1%,i,18.4µM*
COc1ccc(CC(=O)NC(=S)NNC(=O)COc2c(C)cccc2C)cc1,5.2%,i,-9.0%,-3.5%,?,?
O=C1NC(=O)C2(Cc3ccccc3N3CCCC32)C(=O)N1c1ccc(Cl)cc1 (configuration not stated),-4.2%,i,0.5%,?,?,20.6µM*
Cc1cc(C(=O)Cn2nnc(-c3ccc(Cl)cc3)n2)c(C)n1-c1ccccc1,-14.4%,i,-1.2%,-18.1%,i,?
CC(CCC(=O)O)C1CCC2C3C(=O)C[C@@H]4CC(=O)CC[C@@]4(C)C3CC(=O)[C@]12C (some centres not stated),.,.,?,.,.,9.7%
COC(=O)c1sccc1NC(=O)c1ccc(C#N)cc1,-3.8%,i,?,-1.7%,i,5.0%
Cc1ccc(-n2nc(C)c3c2NC(=O)CSC3c2ccc(O)cc2)cc1Cl (configuration not stated),.,i,.,.,23.1µM*,.
CC12CCC3c4ccc(OC(=O)N(CCCl)CCCl)cc4CCC3C1CCC2O (configuration not stated),?,5.8µM*,?,?,?,20.6µM*
COCCOC(=O)c1c(C)n(C)c2ccc(OC(=O)N(C)C)cc12,-0.7%,i,-12.8%,1.0%,i,-11.6%
Cc1ccc(N2C(=O)NC(=O)C3(Cc4ccccc4N4CCCC43)C2=O)cc1 (configuration not stated),3.5%,i,-0.6%,7.3%,i,5.9%
O=C1CN=C(c2ccc(F)cc2)c2oc3ccccc3c2N1,-1.4%,i,-1.1%,-1.9%,?,-0.9%
COc1cc2c(c(OC)c1OC)-c1ccc(OC)c(=O)cc1[C@@H](NC(C)=O)CC2,?,7.31µM*,0.0046µM*,?,0.0731µM*,0.0422µM*
COc1c(C)cc(C(=O)C2CCCN(Cc3cccc(O)c3)C2)cc1C (configuration not stated),-1.1%,i,-16.1%,-2.2%,i,6.51µM*
